A short description of assay [1]: qHTS assay to identify small molecule antagonists of the estrogen related receptor (ERR) signaling pathway from Tox21 library - cell viability counter screen (AID 1224834). Note: nearly all actives have a fitted effect of over 30% in size. An outline of the steps: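 Viability readout (CellTiter-Fluor fluorescence, 30 min at 37 C) multiplexed with the ERR assay; cells treated 17.5 h at 37 C with compounds delivered in DMSO.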
(In general: In qHTS, concentration-response curves come from the screen itself.)

For assay [2], the target named is Luciferin 4-monooxygenase (Photinus pyralis) (UniProt P08659). The assay is described as follows: qHTS assay to identify small molecule inhibitors of firefly luciferase (AID 1224835). Note: nearly all actives have a fitted effect of over 25% in size. A digest of the protocol: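 Quantitative HTS format; KM concentrations of both substrates. Purified P. pyralis FLuc activity quantified from luminescence images.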
Assay [3] in a line: qHTS assay to identify small molecule agonists of the constitutive androstane receptor (CAR) signaling pathway - cell viability counter screen (AID 1224836). Note: nearly all actives have a fitted effect of over 45% in size. An outline of the steps:
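HepG2 cells stably carrying hCAR and a CYP2B6-2.2kb reporter were plated 4 h, then given compounds at 15 concentrations plus PK11195 (final 0.75 uM). After 23 h at 37 C, viability was read by CellTiter-Fluor fluorescence.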

The nature of assay [4]: qHTS assay to identify small molecule antagonists of the constitutive androstane receptor (CAR) signaling pathway - cell viability counter screen (AID 1224837). Note: nearly all actives have a fitted effect of over 45% in size. An outline of the steps:
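Fluorescence from CellTiter-Fluor served as the viability signal. Human hepatoma HepG2 cells stably bearing hCAR and CYP2B6-2.2kb received compound plus CITCO (50 nM final) for 23 hr.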

Assay [5] concerns the target Nuclear receptor subfamily 1 group I member 3 (Homo sapiens) (UniProt Q14994). The assay can be described thus: qHTS assay to identify small molecule antagonists of the constitutive androstane receptor (CAR) signaling pathway (AID 1224838). Note: nearly all actives have a fitted effect of over 40% in size. An outline of the steps:
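Quantitative HTS in double-stable HepG2-CYP2B6-hCAR cells. After 4 h plating, cells get compound (15 concentrations) and CITCO at 50 nM final, incubate 24 h at 37 C, then ONE-Glo luminescence is read.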

For assay [6] the target is unchanged. The assay is described as follows: qHTS assay to identify small molecule agonists of the constitutive androstane receptor (CAR) signaling pathway (AID 1224839).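 For activation: HepG2 cells stably carrying human CAR and a CYP2B6 luciferase reporter.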 Note: nearly all actives have a fitted effect of over 15% in size. Note: potency is the fitted concentration of half-maximal effect. An outline of the steps:
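HepG2 cells stably expressing hCAR and a CYP2B6-2.2kb luciferase reporter were treated with compounds at 15 concentrations plus 0.75 uM PK11195 (final) for 24 h at 37 C; luminescence was read after ONE-Glo addition.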

Assay [7] deals with Thyrotropin receptor (Homo sapiens) (UniProt P16473). The assay is described as follows: qHTS assay to identify small molecule agonists of the thyroid stimulating hormone receptor (TSHR) signaling pathway (AID 1224843; calls by dose curve; note: nearly all actives have a fitted effect of over 45% in size). A digest of the protocol: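 Cell line HEK293 with TSHR; density 800/well. Exposure 30 min RT. Readout HTRF cAMP (cAMP-d2/anti-cAMP-cryptate), 1 h RT before reading.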

The nature of assay [8]: qHTS assay to identify small molecule agonists of the hypoxia (HIF-1) signaling pathway - cell viability counter screen (AID 1224844; calls by dose curve; note: nearly all actives have a fitted effect of over 50% in size). An outline of the steps:
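Luminescent ATP content (CellTiter-Glo, 30 min, room temperature) served as the viability measure in HRE-bla ME-180 cells exposed to compounds for 17 hrs in low-serum medium (0.5% dialyzed FBS).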

Assay [9] in a line: qHTS assay to identify small molecule agonists of H2AX (AID 1224845; active = well fitted activation curve with a large enough effect in the signal ratio in the repeat runs, not every such curve was filed as active; the % refers to the signal ratio). An outline of the steps:
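Wild-type CHO-K1 cells plated overnight, then exposed 3 hr at 37C to compounds at 15 concentrations (0.76% DMSO). Lysed, then HTRF anti-pH2AX(S139)-cryptate/anti-H2AX-d2 detection after 24 hr at room temperature; emissions 665 and 620 nm.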

The nature of assay [10]: qHTS assay to identify small molecule agonists of the hypoxia (HIF-1) signaling pathway (AID 1224846; active = well fitted activation curve with a large enough effect in the signal ratio in the repeat runs, not every such curve was filed as active; the % refers to the signal ratio). An outline of the steps:
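Measured by blue/green FRET after loading CCF4-AM: beta-lactamase expressed from a hypoxia response element in ME-180 cells. Test agents were delivered in DMSO and left 17 hrs; cells had been plated 5 hrs earlier in low-serum (0.5% dialyzed FBS) medium.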

A short description of assay [11]: qHTS assay to identify small molecule agonists of H2AX - cell viability counter screen (AID 1224847; calls by dose curve; note: top concentration of the series differs between compounds; nearly all actives have a fitted effect of over 30% in size). A digest of the protocol: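 Wild-type CHO-K1 cells (10% FBS medium) were plated overnight at 37C, exposed to compounds at 15 concentrations for 3 hr at 37C (0.76% DMSO final), and viability was read as CellTiter-Glo luminescence after 30 min at room temperature.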

Assay [12] in a line: qHTS RealTime-Glo MT Cell Viability Assay in HepG2 cells - 24 hour (AID 1224867). Note: nearly all actives have a fitted effect of over 50% in size. An outline of the steps: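 Compound treatment began 5 h after plating HepG2 cells (600/well) with NanoLuc luciferase and prosubstrate. Plates stayed at 37 C for 40 h; luminescence was captured at six time points, 0 h through 40 h.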
Assay [13] in a line: qHTS RealTime-Glo MT Cell Viability Assay in HEK293 cells - 32 hour (AID 1224868). Note: nearly all actives have a fitted effect of over 50% in size. Note: potency is the fitted concentration of half-maximal effect. An outline of the steps: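 Quantitative high-throughput screen of the Tox21 10K library in HEK293: cells and RealTime-Glo reagents plated together, compound added at 5 h, luminescence monitored through 40 h at 37 C.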
The nature of assay [14]: A CellTox Green Cytotoxicity Assay to monitor cytotoxicity in HEK293 cells - 0 hour (AID 1224869). Note: nearly all actives have a fitted effect of over 50% in size. A digest of the protocol:
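Each value comes from one timepoint of a single continuous run in which HEK293 cells with CellTox Green were exposed to compound for up to 40 h at 37 C, dye fluorescence rising with cell death.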

Assay [15] is described as follows: qHTS assay to identify small molecule antagonists of the estrogen related receptor signaling pathway with the pleiotropic PPARgamma coactivator (PGC) from Tox21 10K library - cell viability counter screen (AID 1224840; active = well fitted cell-killing curve with a large enough effect in the repeat runs, not every such curve was filed as active; note: nearly all actives have a fitted effect of over 40% in size). An outline of the steps:
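Compounds in DMSO, alongside positive and negative controls, were pinned onto PGC/ERR cells (2,000 per well). Exposure lasted 17.5 hours at 37 C, followed by a 30-minute CellTiter-Fluor incubation and fluorescence reading.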

Assay [16] can be described thus: qHTS assay to identify small molecule antagonists of the estrogen related receptor signaling pathway with the pleiotropic PPARgamma coactivator (PGC) from Tox21 10K library (AID 1224841; call rule not given here). A digest of the protocol: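 Compound exposure ran 18 hours at 37 C in PGC/ERR cells (2,000/well) that had first rested 6 hours in a 37 C/5% CO2 incubator. Luciferase activity was then detected with One-Glo after a 30-minute room-temperature step.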

The nature of assay [17]: qHTS assay to identify small molecule agonists of the estrogen related receptor signaling pathway with the pleiotropic PPARgamma coactivator (PGC) from Tox21 10K library (AID 1224842). Note: nearly all actives have a fitted effect of over 15% in size. A digest of the protocol:
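PGC/ERR reporter cells (NTP line) were seeded 2,000 per well, rested 6 h at 37 C/5% CO2, then pin-dosed with compounds in DMSO for 18 h at 37 C; luciferase read by One-Glo luminescence after 30 min at room temperature.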

Assay [18] can be described thus: qHTS assay to identify small molecule antagonists of the estrogen related receptor (ERR) signaling pathway from Tox21 library (AID 1224848). Note: nearly all actives have a fitted effect of over 50% in size. A digest of the protocol:
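Screening used an ERR reporter line supplied by NTP, exposed for 18 h at 37 C to library compounds delivered in DMSO. Signal was luciferase luminescence developed with ONE-Glo at room temperature for 30 min.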

Assay [19] in a line: qHTS assay to identify small molecule agonists of the estrogen related receptor (ERR) signaling pathway from Tox21 library (AID 1224849; calls by dose curve; note: nearly all actives have a fitted effect of over 15% in size). As to conditions: ERR reporter cell line, ONE-Glo luciferase, 18 h; at 92.4 µM (top of the series) unless noted. A digest of the protocol:
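We plated ERR reporter cells, waited 6 h, added compounds in DMSO by pin tool and incubated them 18 h at 37 C. ONE-Glo was then added and luminescence read after 30 min.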

Each structure is given as a SMILES string. A number with no mark means an inactive call. Results filed as inconclusive are left out. Calls of active or inactive are those of the source. Unless noted, calls come from the whole dose curve; as a rule, active = well fitted curve in the direction sought with a large enough effect in the repeat runs; inconclusive = weak or mixed curves; inactive = no such curve, though single readings can be large; an effect the other way counts as inactive or inconclusive.
% is set by controls: 0 for no effect and ±100 for the full control effect.

Chain of Nuclear receptor subfamily 1 group I member 3 (Homo sapiens) (Q14994 whole entry, looked up): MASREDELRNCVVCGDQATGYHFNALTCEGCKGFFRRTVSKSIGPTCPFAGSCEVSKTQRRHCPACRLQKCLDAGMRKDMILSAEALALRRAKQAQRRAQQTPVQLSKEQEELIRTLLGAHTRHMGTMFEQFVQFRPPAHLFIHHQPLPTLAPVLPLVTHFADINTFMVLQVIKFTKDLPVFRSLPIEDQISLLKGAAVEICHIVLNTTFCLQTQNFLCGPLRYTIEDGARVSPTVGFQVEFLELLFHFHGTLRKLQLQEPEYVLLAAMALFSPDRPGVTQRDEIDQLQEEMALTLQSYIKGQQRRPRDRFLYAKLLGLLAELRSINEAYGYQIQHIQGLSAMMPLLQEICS
Chain of Luciferin 4-monooxygenase (Photinus pyralis) (P08659 whole entry, looked up): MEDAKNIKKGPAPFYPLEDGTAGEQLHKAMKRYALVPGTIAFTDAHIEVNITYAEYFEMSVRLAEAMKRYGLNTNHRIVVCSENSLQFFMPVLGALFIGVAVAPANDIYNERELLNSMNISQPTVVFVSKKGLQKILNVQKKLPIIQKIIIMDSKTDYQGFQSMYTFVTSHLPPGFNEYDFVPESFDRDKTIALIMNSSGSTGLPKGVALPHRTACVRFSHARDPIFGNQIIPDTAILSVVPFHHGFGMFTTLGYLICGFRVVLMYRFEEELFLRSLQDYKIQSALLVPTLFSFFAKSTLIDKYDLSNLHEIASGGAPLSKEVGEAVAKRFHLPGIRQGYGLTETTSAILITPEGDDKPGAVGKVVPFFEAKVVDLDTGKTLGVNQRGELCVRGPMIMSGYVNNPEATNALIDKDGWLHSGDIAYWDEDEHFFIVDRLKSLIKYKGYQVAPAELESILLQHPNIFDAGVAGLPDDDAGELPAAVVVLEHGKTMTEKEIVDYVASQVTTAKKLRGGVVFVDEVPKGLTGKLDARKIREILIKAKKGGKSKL
Chain of Thyrotropin receptor (Homo sapiens) (P16473 whole entry, looked up): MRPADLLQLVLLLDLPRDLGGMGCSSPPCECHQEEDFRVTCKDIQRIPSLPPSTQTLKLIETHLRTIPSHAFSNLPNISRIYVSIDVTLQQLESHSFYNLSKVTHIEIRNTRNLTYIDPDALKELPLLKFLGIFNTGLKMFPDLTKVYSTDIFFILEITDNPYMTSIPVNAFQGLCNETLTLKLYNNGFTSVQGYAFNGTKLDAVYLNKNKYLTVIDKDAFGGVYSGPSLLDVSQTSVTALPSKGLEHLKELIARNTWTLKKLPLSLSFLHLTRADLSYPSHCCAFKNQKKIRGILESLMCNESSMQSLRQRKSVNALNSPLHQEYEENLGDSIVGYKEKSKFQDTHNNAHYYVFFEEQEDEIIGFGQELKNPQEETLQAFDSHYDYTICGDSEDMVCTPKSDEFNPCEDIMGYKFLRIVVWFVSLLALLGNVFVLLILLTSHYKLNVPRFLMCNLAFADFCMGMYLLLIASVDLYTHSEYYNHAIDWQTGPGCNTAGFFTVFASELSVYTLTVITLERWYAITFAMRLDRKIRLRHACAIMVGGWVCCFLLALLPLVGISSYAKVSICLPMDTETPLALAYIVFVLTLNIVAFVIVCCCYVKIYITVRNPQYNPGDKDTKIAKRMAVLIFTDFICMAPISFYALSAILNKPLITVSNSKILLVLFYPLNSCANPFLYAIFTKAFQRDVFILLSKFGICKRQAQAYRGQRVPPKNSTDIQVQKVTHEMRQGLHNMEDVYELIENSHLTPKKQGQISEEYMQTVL

Turning to `CCCCCCCCCCCCCCN(C)C`, the viability change, negative = cytotoxic in [1] is -1.07% [at 19 µM]; in [3] it was 5.26% [at 19 µM]. For the same molecule, the activity change, negative = inhibition in [2] was -3.07% [at 23.6 µM]. The activity change, negative = cytotoxicity in [4] is -1.86% [at 19 µM]; in assay [8] it was -7.12% [at 15.8 µM]; in [11] it was 0.248% [at 31.6 µM]; in [12], 1.14% [at 15.8 µM]. The activity, negative = inhibition in assay [5] is 21.5% [at 19 µM]. Further, the activation in [6] was -0.414% [at 19 µM]; in assay [7], 2.75% [at 19 µM]; in [10] it was -0.0233% [at 15.8 µM]. Further, the activation (H2AX phosphorylation) in [9] was 0.821% [at 31.6 µM].
As to `CCN(CC)CC(=O)Nc1c(C)cccc1C(=O)OC`, the Potency result in assay [1], in [2], in assay [3], in assay [4], in assay [5] and in [7] was “inactive” throughout. Also, the Potency result in assay [8], in [9], in assay [11], in [12], in assay [13] and in assay [14] was “inactive” in each case. The Potency in assay [6] was 23.7 µM (active). Also, the result in [10] was inactive.
As to `CNC1CCCN(c2c(F)cc3c(=O)c(C(=O)O)cn(C4CC4)c3c2OC)C1` (configuration not stated), the Potency result in [1], in assay [2], in assay [3], in assay [4], in assay [5] and in assay [6] was “inactive” each time. The Potency entry in assay [15], in [7], in assay [9], in [11], in assay [12] and in [13] was “inactive” throughout. Besides, the Potency entry in assay [14] was “inactive”. Besides, the molecule was called inactive in [10].
For the molecule `Cc1ccccc1S(N)(=O)=O`, the Potency entry in assay [1], in assay [2], in assay [3], in assay [4], in assay [5] and in [6] was “inactive” each time. Further, the Potency result in [15], in [7], in assay [11], in assay [12], in assay [13] and in assay [14] was “inactive” throughout. Moreover, the molecule was called inactive in assay [10].
As to `CC(=O)OCCC(C)CC(C)(C)C` (configuration not stated), the Potency result in [6] is “inactive”.
Same read-out and setting: the value for `CC1=CC[C@@]23C[C@@H]1C(C)(C)[C@@H]2CC[C@H]3C` was “inactive”.
`CC1CCCO1` (configuration not stated): the Potency entry in assay [1], in assay [2], in [4], in [5], in assay [6] and in [15] was “inactive” each time. Moreover, the Potency result in [8], in assay [9], in assay [11], in assay [12], in assay [13] and in [14] was “inactive” each time. Moreover, the molecule was called inactive in assay [10].
For the molecule `CC(C)c1ccc(C#N)cc1`, the Potency result in assay [1], in assay [2], in assay [4], in assay [5], in [6] and in [15] was “inactive” throughout. Further, the Potency entry in assay [16], in assay [17], in [7], in assay [8], in [9] and in assay [11] was “inactive” in each case. The Potency result in assay [18] and in assay [12] was “inactive” throughout. In assay [10], the call was inactive. Also, the activity change, positive = activation in [19] is -9.84%. For the same molecule, the Potency in assay [13] is 15.5 µM (active).
Take `O=C(O)c1ccc(O)cc1O`: the Potency entry in assay [1], in assay [2], in assay [4], in assay [5], in assay [6] and in assay [15] was “inactive” throughout. In addition, the Potency entry in assay [16], in assay [17], in assay [7], in assay [9], in [11] and in assay [18] was “inactive” throughout. Also, the Potency result in [12], in [13] and in assay [14] was “inactive” each time. The outcome in [10] was inactive. Also, the activity change, positive = activation in [19] is -9.45%.
